# Measured values reported in PubChem BioAssay (EPA / NIEHS).
# Where “and” joins values, the source holds several entries; their conditions need not be identical. Identical values can stand only once. Results filed as inconclusive are left out. Calls of active or inactive are those of the source. How the source made its calls: active means hit-call score of the fitted dose curve at least 0.9, where 1 is the maximum; inconclusive means response in the unintended direction; inactive means score below 0.9.
# What was measured:
# [1] = molecular target: human Endothelin Receptor Type B (ETB), EDNRB (gene 1910) (UniProt P24530); experiment: NVS_GPCR_hETB: NovaScreen (NVS) G Protein-Coupled Receptor Assay for human Endothelin Receptor Type B (ETB) (AID 2283267)
# Method in brief: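 Human astrocytoma cell membranes; radioligand competitive binding read by filter scintillation counting 4 hours after dosing. Single-concentration duplicate screen at 25 uM, then singleton concentration-response up to 50 uM; loss of signal versus DMSO.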
# [2] = molecular target: D(1A) dopamine receptor (Homo sapiens) (UniProt P21728); experiment: NVS_GPCR_hDRD1: NovaScreen (NVS) G Protein-Coupled Receptor Assay for human Dopamine Receptor D1 (DRD1) (AID 2283269)
# Chain of D(1A) dopamine receptor (Homo sapiens) (P21728 whole entry, looked up): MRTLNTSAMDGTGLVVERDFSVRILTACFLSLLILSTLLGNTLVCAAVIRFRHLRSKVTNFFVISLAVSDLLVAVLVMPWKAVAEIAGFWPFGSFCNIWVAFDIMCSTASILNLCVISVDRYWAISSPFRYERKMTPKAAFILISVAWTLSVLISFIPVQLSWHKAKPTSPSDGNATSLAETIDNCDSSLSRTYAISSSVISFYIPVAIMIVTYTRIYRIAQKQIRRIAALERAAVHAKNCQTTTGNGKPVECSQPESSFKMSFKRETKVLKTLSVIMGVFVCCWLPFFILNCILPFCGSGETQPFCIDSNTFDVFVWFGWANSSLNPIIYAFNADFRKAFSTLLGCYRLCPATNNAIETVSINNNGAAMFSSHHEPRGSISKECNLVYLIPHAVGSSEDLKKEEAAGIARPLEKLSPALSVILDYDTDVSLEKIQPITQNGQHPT
# Method in brief: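 Cell-free competition with radioligand, filter-trapped and scintillation-counted 1 h post-dose, using HEK293-derived human D1 preparation. Duplicate single-point testing at 25 uM first, then concentration series for actives; DMSO served as baseline, loss-of-signal scored.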
# [3] = molecular target: human Leukotriene B4 Receptor 1 (LTB4-BLT1), LTB4R (gene 1241) (UniProt Q15722); experiment: NVS_GPCR_hLTB4_BLT1: NovaScreen (NVS) G Protein-Coupled Receptor Assay for human Leukotriene B4 Receptor 1 (LTB4-BLT1) (AID 2283271)
# Method in brief: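 Radioligand displacement binding on receptor extracted from human neutrophils, cell-free, 1 h after dosing; filter-based scintillation counting. Primary screen in duplicate at 25 uM, actives retested in concentration-response up to 50 uM; loss of signal versus DMSO.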
# [4] = molecular target: human Adrenergic, Beta 1 Receptor (Adrb1), ADRB1 (gene 153) (UniProt P08588); experiment: NVS_GPCR_hAdrb1: NovaScreen (NVS) G Protein-Coupled Receptor Assay for human Adrenergic, Beta 1 Receptor (Adrb1) (AID 2283258)
# Chain of human Adrenergic, Beta 1 Receptor (Adrb1), ADRB1 (gene 153) (P08588 whole entry, looked up): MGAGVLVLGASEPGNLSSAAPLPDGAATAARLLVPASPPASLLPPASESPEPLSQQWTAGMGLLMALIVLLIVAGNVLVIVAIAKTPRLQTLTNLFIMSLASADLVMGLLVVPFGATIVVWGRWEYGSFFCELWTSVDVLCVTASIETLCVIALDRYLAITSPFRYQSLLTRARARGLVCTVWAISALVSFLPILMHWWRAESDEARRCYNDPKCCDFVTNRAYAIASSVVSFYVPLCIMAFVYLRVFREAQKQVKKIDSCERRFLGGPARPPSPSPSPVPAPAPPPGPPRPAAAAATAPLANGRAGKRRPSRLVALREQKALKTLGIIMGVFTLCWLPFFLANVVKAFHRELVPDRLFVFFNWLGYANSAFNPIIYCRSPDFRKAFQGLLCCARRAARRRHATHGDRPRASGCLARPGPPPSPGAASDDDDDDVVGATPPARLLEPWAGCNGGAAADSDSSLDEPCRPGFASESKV
# Method in brief: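 Cell-free radioligand displacement on receptor from human neuroepithelioma cells; 2 h after dosing, filter-based scintillation counting. Primary screen in duplicate at 25 uM, actives retested in concentration series; loss of signal vs DMSO baseline.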
# [5] = molecular target: Type-1 angiotensin II receptor (Homo sapiens) (UniProt P30556); experiment: NVS_GPCR_hAT1: NovaScreen (NVS) G Protein-Coupled Receptor Assay for human Angiotensin II receptor type 1 (AT1) (AID 2283263)
# Chain of Type-1 angiotensin II receptor (Homo sapiens) (P30556 whole entry, looked up): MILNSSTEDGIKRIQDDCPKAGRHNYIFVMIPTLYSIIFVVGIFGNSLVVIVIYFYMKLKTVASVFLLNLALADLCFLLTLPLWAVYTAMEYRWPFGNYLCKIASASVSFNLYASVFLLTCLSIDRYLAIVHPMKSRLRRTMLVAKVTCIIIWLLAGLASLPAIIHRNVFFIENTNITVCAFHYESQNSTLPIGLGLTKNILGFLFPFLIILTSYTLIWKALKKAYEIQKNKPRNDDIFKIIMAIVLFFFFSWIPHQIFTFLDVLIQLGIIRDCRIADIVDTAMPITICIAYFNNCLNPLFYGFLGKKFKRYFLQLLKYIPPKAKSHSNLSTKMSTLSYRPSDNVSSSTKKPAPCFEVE
# Method in brief: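 Membranes from KAN-TS cells; radioligand competitive displacement, 3 h, filtration and scintillation counting. Single-point duplicate screen at 25 uM, then concentration-response up to 50 uM for hits; loss of signal fitted versus DMSO.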
# [6] = molecular target: human Adrenergic, Alpha 2A Receptor (Adra2A), ADRA2A (gene 150) (UniProt P08913); experiment: NVS_GPCR_hAdra2A: NovaScreen (NVS) G Protein-Coupled Receptor Assay for human Adrenergic, Alpha 2A Receptor (Adra2A) (AID 2283257)
# Chain of human Adrenergic, Alpha 2A Receptor (Adra2A), ADRA2A (gene 150) (P08913 whole entry, looked up): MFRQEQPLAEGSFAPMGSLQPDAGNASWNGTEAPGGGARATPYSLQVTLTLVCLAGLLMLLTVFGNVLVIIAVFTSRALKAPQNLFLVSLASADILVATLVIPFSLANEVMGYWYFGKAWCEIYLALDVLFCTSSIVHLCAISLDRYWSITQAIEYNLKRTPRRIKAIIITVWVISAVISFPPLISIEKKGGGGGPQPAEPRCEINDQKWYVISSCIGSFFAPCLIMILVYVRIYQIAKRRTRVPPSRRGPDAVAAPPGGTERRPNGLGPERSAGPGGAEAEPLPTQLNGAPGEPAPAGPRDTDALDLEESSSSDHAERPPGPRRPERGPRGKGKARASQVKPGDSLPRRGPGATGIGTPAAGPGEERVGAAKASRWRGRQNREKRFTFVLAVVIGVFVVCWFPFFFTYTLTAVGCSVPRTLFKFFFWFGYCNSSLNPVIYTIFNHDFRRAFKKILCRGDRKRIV
# Method in brief: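 Radioligand filter-binding was run on HT29-derived membranes, cell-free, read by scintillation counting 1 h after dosing. Primary screening was in duplicate at 25 uM, with concentration series in follow-up. Loss of signal versus DMSO indicates displacement.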
# [7] = molecular target: human Adrenergic, Alpha 2c Receptor (Adra2C), ADRA2C (gene 152) (UniProt P18825); experiment: NVS_GPCR_hAdra2C: NovaScreen (NVS) G Protein-Coupled Receptor Assay for human Adrenergic, Alpha 2c Receptor (Adra2C) (AID 2283259)
# Chain of human Adrenergic, Alpha 2c Receptor (Adra2C), ADRA2C (gene 152) (P18825 whole entry, looked up): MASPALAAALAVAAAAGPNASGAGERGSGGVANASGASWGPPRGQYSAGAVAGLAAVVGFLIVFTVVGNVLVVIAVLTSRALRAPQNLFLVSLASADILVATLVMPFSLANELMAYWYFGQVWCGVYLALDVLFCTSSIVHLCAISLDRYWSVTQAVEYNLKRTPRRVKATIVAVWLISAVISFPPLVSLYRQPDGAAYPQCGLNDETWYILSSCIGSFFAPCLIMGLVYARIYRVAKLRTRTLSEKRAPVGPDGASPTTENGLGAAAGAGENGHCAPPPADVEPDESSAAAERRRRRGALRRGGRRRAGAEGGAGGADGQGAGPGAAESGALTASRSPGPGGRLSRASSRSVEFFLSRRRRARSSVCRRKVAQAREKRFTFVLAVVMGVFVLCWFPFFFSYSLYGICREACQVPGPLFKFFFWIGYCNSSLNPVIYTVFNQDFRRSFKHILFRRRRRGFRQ
# Method in brief: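 Radioligand binding on Sf9-expressed receptor membranes, 1 h after chemical dosing, filter-based scintillation read-out. Loss of binding fitted positively versus DMSO; primary duplicate screen at 25 uM, actives retested in concentration series.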
# [8] = molecular target: Beta-2 adrenergic receptor (Homo sapiens) (UniProt P07550); experiment: NVS_GPCR_hAdrb2: NovaScreen (NVS) G Protein-Coupled Receptor Assay for human Adrenergic, Beta 2 Receptor (Adrb2) (AID 2283261)
# Method in brief: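 Filter-based radioligand binding using receptor prepared from CHO cells, 1 h incubation, scintillation counting. Primary screen in duplicate at 25 uM, actives retested in concentration series; loss of binding relative to DMSO.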
# [9] = molecular target: human Dopamine Receptor D2 (DRD2), DRD2 (gene 1813) (UniProt P14416); experiment: NVS_GPCR_hDRD2s: NovaScreen (NVS) G Protein-Coupled Receptor Assay for human Dopamine Receptor D2 (DRD2) (AID 2283266)
# Method in brief: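 Radioligand displacement used human DRD2 membranes extracted from CHO cells and was read by filter-based scintillation counting after 1.5 hours. Primary screening was in duplicate at 25 uM. Loss of signal versus DMSO was fitted, with concentration series in follow-up.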
# [10] = molecular target: Muscarinic acetylcholine receptor M1 (Homo sapiens) (UniProt P11229); experiment: NVS_GPCR_hM1: NovaScreen (NVS) G Protein-Coupled Receptor Assay for human Muscarinic, M1 Receptor (AID 2283270)
# Method in brief: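 Cell-free radioligand displacement using membrane protein extracted from CHO cells, read by filter-based scintillation counting 1 h after dosing. Loss of bound signal fitted versus DMSO; primary screen single concentration 25 uM in duplicate, actives followed by concentration series.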
# [11] = molecular target: Muscarinic acetylcholine receptor M3 (Homo sapiens) (UniProt P20309); experiment: NVS_GPCR_hM3: NovaScreen (NVS) G Protein-Coupled Receptor Assay for human Muscarinic, M3 Receptor (AID 2283272)
# Method in brief: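 Radioligand displacement binding on human M3 receptor in CHO-derived membranes, 1 h incubation, filter-based scintillation counting. Primary screen in duplicate at 25 uM; actives followed up in concentration series; loss of signal versus DMSO.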
# [12] = molecular target: Muscarinic acetylcholine receptor M2 (Homo sapiens) (UniProt P08172); experiment: NVS_GPCR_hM2: NovaScreen (NVS) G Protein-Coupled Receptor Assay for human Muscarinic, M2 Receptor (AID 2283273)
# Chain of Muscarinic acetylcholine receptor M2 (Homo sapiens) (P08172 whole entry, looked up): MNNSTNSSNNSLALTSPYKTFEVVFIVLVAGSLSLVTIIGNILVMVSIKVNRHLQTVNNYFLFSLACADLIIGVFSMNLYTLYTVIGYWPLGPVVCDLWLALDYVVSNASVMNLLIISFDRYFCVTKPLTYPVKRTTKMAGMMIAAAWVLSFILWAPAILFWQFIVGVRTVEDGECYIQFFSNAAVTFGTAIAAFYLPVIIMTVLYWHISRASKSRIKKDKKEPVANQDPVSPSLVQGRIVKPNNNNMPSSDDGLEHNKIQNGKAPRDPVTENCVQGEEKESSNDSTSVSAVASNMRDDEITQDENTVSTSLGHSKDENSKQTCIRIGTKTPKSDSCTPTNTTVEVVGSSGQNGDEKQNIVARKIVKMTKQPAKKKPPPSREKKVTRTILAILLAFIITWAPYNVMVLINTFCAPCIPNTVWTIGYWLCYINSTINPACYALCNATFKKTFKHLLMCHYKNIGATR
# Method in brief: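 CHO membrane prep, radioligand + test compound, 1 h; filtration, scintillation count. Screen 25 uM duplicate → conc. series for actives. Readout: decrease in binding vs DMSO control.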
# [13] = molecular target: human Muscarinic, M4 Receptor, CHRM4 (gene 1132) (UniProt P08173); experiment: NVS_GPCR_hM4: NovaScreen (NVS) G Protein-Coupled Receptor Assay for human Muscarinic, M4 Receptor (AID 2283274)
# Chain of human Muscarinic, M4 Receptor, CHRM4 (gene 1132) (P08173 whole entry, looked up): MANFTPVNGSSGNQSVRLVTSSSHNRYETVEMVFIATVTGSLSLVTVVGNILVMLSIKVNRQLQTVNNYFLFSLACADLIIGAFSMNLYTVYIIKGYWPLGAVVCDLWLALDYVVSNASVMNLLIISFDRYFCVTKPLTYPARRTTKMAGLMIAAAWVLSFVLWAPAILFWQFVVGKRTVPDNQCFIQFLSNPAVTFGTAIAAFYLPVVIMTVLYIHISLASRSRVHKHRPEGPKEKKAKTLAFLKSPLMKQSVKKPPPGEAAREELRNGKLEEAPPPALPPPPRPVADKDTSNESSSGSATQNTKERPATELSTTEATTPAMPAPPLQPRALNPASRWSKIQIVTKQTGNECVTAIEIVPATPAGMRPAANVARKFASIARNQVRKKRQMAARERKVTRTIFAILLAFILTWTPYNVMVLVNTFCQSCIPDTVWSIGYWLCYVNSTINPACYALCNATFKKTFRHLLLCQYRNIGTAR
# Method in brief: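 Cell-free radioligand displacement using CHO-derived human M4 receptor protein, 1 h after dosing; bound radioactivity by filtration and scintillation counting. Primary screen single 25 uM duplicate, actives followed in concentration series.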
# [14] = molecular target: human Neurokinin, NK2 Receptor, TACR2 (gene 6865) (UniProt P21452); experiment: NVS_GPCR_hNK2: NovaScreen (NVS) G Protein-Coupled Receptor Assay for human Neurokinin, NK2 Receptor (AID 2283278);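 further: actives reduce bound radioligand signal relative to DMSO baseline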
# Chain of human Neurokinin, NK2 Receptor, TACR2 (gene 6865) (P21452 whole entry, looked up): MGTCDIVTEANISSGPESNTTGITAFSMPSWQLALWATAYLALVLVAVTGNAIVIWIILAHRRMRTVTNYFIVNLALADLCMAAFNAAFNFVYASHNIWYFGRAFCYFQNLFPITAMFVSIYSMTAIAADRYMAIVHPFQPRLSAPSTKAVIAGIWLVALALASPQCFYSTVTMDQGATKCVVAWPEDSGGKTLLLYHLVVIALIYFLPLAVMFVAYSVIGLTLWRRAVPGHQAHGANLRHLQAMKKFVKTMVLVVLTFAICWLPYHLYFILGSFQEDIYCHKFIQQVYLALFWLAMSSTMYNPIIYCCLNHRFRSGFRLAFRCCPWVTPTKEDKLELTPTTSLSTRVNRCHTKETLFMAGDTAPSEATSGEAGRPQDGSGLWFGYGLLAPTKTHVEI
# Method in brief: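 Cell-free radioligand binding using receptor protein extracted from CHO cells; readings taken 4 hours after chemical dosing by filter-based scintillation counting. Primary screen ran single concentration (25 uM) in duplicate; actives followed up in concentration series, loss-of-signal versus DMSO baseline.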
# [15] = molecular target: human Adrenergic, Beta 3 Receptor (Adrb3), ADRB3 (gene 155) (UniProt P13945); experiment: NVS_GPCR_hAdrb3: NovaScreen (NVS) G Protein-Coupled Receptor Assay for human Adrenergic, Beta 3 Receptor (Adrb3) (AID 2283262)
# Method in brief: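 Membranes from SK-N-MC cells pretreated with isoproterenol and 8-bromo-cAMP were used in a radioligand competitive displacement binding assay. Binding was read by filter-based scintillation counting 1 hour after dosing. Primary screening was in duplicate at 25 uM, with concentration series in follow-up.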
# [16] = molecular target: human Histamine 1 Receptor (H1), HRH1 (gene 3269) (UniProt P35367); experiment: NVS_GPCR_hH1: NovaScreen (NVS) G Protein-Coupled Receptor Assay for human Histamine 1 Receptor (H1) (AID 2283268)
# Chain of human Histamine 1 Receptor (H1), HRH1 (gene 3269) (P35367 whole entry, looked up): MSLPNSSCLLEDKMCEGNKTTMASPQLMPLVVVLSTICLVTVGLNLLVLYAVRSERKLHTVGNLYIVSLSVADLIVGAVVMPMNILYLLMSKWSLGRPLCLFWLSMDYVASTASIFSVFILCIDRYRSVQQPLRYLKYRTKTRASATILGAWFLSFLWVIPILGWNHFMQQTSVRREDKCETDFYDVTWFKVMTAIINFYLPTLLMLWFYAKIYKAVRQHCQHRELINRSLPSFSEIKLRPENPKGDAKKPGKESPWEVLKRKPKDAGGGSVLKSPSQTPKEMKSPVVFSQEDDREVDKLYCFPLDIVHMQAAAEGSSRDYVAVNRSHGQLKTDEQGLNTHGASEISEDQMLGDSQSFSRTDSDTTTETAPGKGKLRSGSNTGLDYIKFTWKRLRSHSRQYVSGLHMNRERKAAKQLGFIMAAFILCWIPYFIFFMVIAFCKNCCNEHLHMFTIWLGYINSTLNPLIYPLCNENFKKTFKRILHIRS
# Method in brief: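 Cell-free radioligand displacement at human H1 receptor, 1 h, filter scintillation counting; primary screen 25 uM in duplicate, hits in concentration series; loss of binding fitted vs DMSO.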
# [17] = molecular target: human Endothelin Receptor Type A (ETA), EDNRA (gene 1909) (UniProt P25101); experiment: NVS_GPCR_hETA: NovaScreen (NVS) G Protein-Coupled Receptor Assay for human Endothelin Receptor Type A (ETA) (AID 2283265)
# Method in brief: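 Cell-free radioligand displacement using SH-SY5Y-derived protein, 3 h incubation, filter-based scintillation counting. Primary screen in duplicate at 25 uM; actives then run in concentration-response up to 50 uM; loss of binding fitted versus DMSO.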
# [18] = molecular target: human Neuropeptide Receptor Y1 (NPY1), NPY1R (gene 4886) (UniProt P25929); experiment: NVS_GPCR_hNPY1: NovaScreen (NVS) G Protein-Coupled Receptor Assay for human Neuropeptide Receptor Y1 (NPY1) (AID 2283276)
# Chain of human Neuropeptide Receptor Y1 (NPY1), NPY1R (gene 4886) (P25929 whole entry, looked up): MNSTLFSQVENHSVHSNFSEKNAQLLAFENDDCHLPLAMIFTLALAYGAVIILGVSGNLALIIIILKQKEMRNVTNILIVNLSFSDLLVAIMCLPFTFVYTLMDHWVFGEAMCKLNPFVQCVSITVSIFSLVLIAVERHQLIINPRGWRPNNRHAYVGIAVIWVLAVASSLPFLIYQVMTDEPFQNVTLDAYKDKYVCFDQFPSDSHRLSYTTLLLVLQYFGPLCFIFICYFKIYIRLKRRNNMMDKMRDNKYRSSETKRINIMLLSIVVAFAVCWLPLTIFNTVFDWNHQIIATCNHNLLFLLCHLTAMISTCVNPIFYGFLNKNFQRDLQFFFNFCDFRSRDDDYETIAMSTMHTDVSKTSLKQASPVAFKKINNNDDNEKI
# Method in brief: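 Cell-free radioligand binding using receptor extracted from SK-N-MC cells, 1 h incubation, filter-based scintillation counting. Primary screen single concentration 25 uM in duplicate; actives followed in concentration series. Loss of bound signal scored versus DMSO.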
# [19] = molecular target: human Dopamine Receptor D4.4 (DRD4.4), DRD4 (gene 1815) (UniProt P21917); experiment: NVS_GPCR_hDRD4.4: NovaScreen (NVS) G Protein-Coupled Receptor Assay for human Dopamine Receptor D4.4 (DRD4.4) (AID 2283264)
# Method in brief: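 Radioligand displacement on human DRD4.4 from CHO-derived membranes, 1 hour incubation, bound counts read by filtration and scintillation. Primary screen in duplicate at 25 uM; actives followed up in concentration series.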
# [20] = molecular target: Neuropeptide Y receptor type 2 (Homo sapiens) (UniProt P49146); experiment: NVS_GPCR_hNPY2: NovaScreen (NVS) G Protein-Coupled Receptor Assay for human Neuropeptide Receptor Y2 (NPY2) (AID 2283277)
# Chain of Neuropeptide Y receptor type 2 (Homo sapiens) (P49146 whole entry, looked up): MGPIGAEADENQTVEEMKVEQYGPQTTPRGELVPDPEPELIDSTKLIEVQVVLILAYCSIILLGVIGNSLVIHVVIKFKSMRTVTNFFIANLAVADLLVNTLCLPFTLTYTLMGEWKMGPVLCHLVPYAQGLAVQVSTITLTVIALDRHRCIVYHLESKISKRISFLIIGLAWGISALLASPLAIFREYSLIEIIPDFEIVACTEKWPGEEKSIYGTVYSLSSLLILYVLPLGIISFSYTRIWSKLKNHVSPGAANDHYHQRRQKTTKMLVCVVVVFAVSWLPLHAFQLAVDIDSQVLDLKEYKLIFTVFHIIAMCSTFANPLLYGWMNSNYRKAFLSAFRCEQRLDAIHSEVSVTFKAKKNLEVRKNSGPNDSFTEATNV
# Method in brief: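 Radioligand binding on membranes extracted from SK-N-MC cells, cell-free, read 1 h after dosing by filter-based scintillation counting. Loss of signal vs DMSO. Primary screen in duplicate at 25 uM; actives followed up in concentration-response up to 50 uM.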
compound,measurement,setting,value
CC1COC(Cn2cncn2)(c2ccc(Oc3ccc(Cl)cc3)cc2Cl)O1 (centres undefined),outcome,[1],inactive
same,AC50,[2],6.97 µM (active)
same,outcome,[3],inactive
C#CCOS(=O)OC1CCCCC1Oc1ccc(C(C)(C)C)cc1 (centres undefined),outcome,[4],inactive
same,outcome,[5],inactive
same,AC50,[2],25 µM (active)
Fc1ccc(Oc2ccnc3cc(Cl)cc(Cl)c23)cc1,outcome,[6],inactive
CO/C=C(/C(=O)OC)c1ccccc1Oc1cc(Oc2ccccc2C#N)ncn1,outcome,[4],inactive
same,outcome,[2],inactive
same,AC50,[3],14.6 µM (active)
COc1ccc(C(c2ccc(OC)cc2)C(Cl)(Cl)Cl)cc1,outcome,[4],inactive
same,outcome,[7],inactive
same,outcome,[8],inactive
same,outcome,[9],inactive
same,outcome,[2],inactive
same,outcome,[10],inactive
same,outcome,[3],inactive
same,outcome,[11],inactive
same,outcome,[12],inactive
same,outcome,[13],inactive
same,outcome,[14],inactive
COC(=O)C=C(C)OP(=O)(OC)OC,outcome,[13],inactive
OC(c1ccc(Cl)cc1)(c1cncnc1)c1ccccc1Cl (centres undefined),outcome,[8],inactive
same,outcome,[3],inactive
O=C(Nc1ccccc1)Nc1ccnc(Cl)c1,AC50,[6],11.6 µM (active)
same,AC50,[7],11.2 µM (active)
same,outcome,[15],inactive
same,AC50,[2],14.5 µM (active)
CCOC(=O)C(Cl)Cc1cc(-n2nc(C)n(C(F)F)c2=O)c(F)cc1Cl (centres undefined),outcome,[14],inactive
CC(C)Oc1cc(-n2nc(C(C)(C)C)oc2=O)c(Cl)cc1Cl,outcome,[16],inactive
CCCC1COC(Cn2cncn2)(c2ccc(Cl)cc2Cl)O1 (centres undefined),AC50,[11],4.96 µM (active)
same,outcome,[13],inactive
C=CCC1=C(C)C(OC(=O)C2C(C=C(C)C)C2(C)C)CC1=O (centres undefined),outcome,[4],inactive
same,outcome,[7],inactive
same,outcome,[5],inactive
same,outcome,[17],inactive
same,AC50,[2],41.6 µM (active) and 29.3 µM (active)
C=CCC1=C(C)[C@@H](OC(=O)[C@@H]2[C@@H](C=C(C)C)C2(C)C)CC1=O,AC50,[2],25 µM (active)
CN(C)C(=S)SSC(=S)N(C)C,outcome,[4],inactive
same,AC50,[2],4.51 µM (active)
same,outcome,[13],inactive
same,AC50,[18],14.7 µM (active)
COP(=S)(OC)Oc1nc(Cl)c(Cl)cc1Cl,outcome,[16],inactive
same,AC50,[2],12.6 µM (active)
same,outcome,[12],inactive
Cc1ccc(-c2c(Cl)nc(C#N)n2S(=O)(=O)N(C)C)cc1,outcome,[19],inactive
same,outcome,[9],inactive
same,outcome,[14],inactive
CNC(=S)S,outcome,[16],inactive
same,outcome,[12],inactive
same,outcome,[18],inactive
CCCCNC(=O)OCC#CI,AC50,[2],15.3 µM (active) and 9.21 µM (active)
same,AC50,[18],15.9 µM (active) and 14.4 µM (active)
CCON=C(CC)C1=C(O)CC(c2c(C)cc(C)cc2C)CC1=O (centres undefined),AC50,[6],4.3 µM (active)
N#CC(CCc1ccc(Cl)cc1)(Cn1cncn1)c1ccccc1 (centres undefined),outcome,[6],inactive
CS/C(C)=N/OC(=O)N(C)SN(C)C(=O)O/N=C(\C)SC,AC50,[18],25 µM (active)
CCNc1nc(Cl)nc(NC(C)C)n1,outcome,[5],inactive
same,outcome,[16],inactive
COc1nc(C)nc(NC(=O)NS(=O)(=O)c2ccccc2CCC(F)(F)F)n1,outcome,[20],inactive
